PNC inhibitor: perinucleolar compartment assembly inhibition; activity change (PNC), negative = inhibition, % at 10 µM; 140,000 compounds, 3.1% hits; AID 2417; PC3M PTB-GFP, PNC prevalence imaging, 16 h; stronger effect = lower value;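 active means readout at or below -70, meaning at least 70% loss of cells showing the perinucleolar compartment, a nuclear body marking cancer cells; inconclusive means readout between -30 and a set limit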;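 further: plate controls were DMSO wells for no effect and camptothecin positive control wells for full effect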
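Compounds are pinned in duplicate onto adhered PC3M cells stably expressing GFP-tagged PTB and incubated 16 h at 37 C. Cells are then fixed, nuclei stained with Hoechst, and PNC-positive cells counted.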
GLA inh pH 4.5: blocks human alpha-galactosidase A at pH 4.5. P06280. purified enzyme, 4-MU-alpha-Gal fluorescence, pH 4.5. activity change, negative = inhibition, % at 105 µM. 230,000 tested, under 10 active;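 further: 0% = full activity with enzyme and -100% = basal without enzyme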
ALDH1A1 inh: ALDH1A1 (human) enzyme inhibition | 220,000 compounds, 7.3% hits | P00352 | Potency, µM (titrated, usually from 75.3 µM), inactives show top-dose activity, negative = inhibition, usual class: inhibitors | Purified ALDH1A1, NADH fluorescence, propionaldehyde substrate; active means well fitted inhibition curve with a large enough effect, not every such curve was filed as active; inconclusive means small, poorly fitted or top-dose-only effect, or another doubt; inactive means no such curve, though single readings can be large or run the other way;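 further: potency means the concentration at half of the fitted maximal effect; plate controls were no enzyme wells and a reference inhibitor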
Target sequence (P00352 whole entry, looked up): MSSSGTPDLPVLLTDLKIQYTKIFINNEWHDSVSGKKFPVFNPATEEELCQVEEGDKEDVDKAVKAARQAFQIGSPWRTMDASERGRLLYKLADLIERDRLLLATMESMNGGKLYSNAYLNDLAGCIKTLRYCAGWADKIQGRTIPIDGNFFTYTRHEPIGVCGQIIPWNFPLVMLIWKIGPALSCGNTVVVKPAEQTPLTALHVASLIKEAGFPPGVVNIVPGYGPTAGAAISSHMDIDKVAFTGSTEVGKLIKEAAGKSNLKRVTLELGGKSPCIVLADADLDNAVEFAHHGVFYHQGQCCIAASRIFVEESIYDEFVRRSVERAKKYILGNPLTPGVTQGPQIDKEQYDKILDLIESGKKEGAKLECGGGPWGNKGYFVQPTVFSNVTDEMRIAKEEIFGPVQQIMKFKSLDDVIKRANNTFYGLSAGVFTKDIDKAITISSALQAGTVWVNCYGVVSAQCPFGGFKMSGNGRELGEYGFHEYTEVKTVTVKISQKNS
ALOX12 inhib: inhibitors of human 12-lipoxygenase (ALOX12) | P18054 | purified 12-hLO, xylenol orange hydroperoxide absorbance | Potency, µM (titrated, usually from 57.1 µM), inactives show at the highest dose activity change, negative = inhibition, usual class: inhibitors | 150,000 compounds, 0.12% hits | AID 1452; further: potency means the concentration at half of the fitted maximal effect; nearly all actives have a fitted effect of over 55% in size
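Xylenol orange chromogenic assay: hydroperoxide from 12hLO oxidises Fe(II), giving red-shifted Fe(III)-XO absorbance. Conditions: 150 nM enzyme, 40 uM arachidonic acid, 25 mM Hepes pH 7.0, 0.01% Triton X-100, 30 min, room temperature.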
HPGD block: HPGD (human) dehydrogenase inhibition; Potency, µM, inactives show at the highest dose activity change, negative = inhibition, usual class: inhibitors; AID 894; 150,000 compounds, 4.3% hits; purified HPGD, NADH fluorescence kinetic, PGE2 substrate; active means well fitted inhibition curve with a large enough effect, not every such curve was filed as active; inconclusive means small, poorly fitted or top-dose-only effect, or another doubt; inactive means no such curve, though single readings can be large or run the other way; further: potency means the concentration at half of the fitted maximal effect
Target sequence (P15428 whole entry, looked up): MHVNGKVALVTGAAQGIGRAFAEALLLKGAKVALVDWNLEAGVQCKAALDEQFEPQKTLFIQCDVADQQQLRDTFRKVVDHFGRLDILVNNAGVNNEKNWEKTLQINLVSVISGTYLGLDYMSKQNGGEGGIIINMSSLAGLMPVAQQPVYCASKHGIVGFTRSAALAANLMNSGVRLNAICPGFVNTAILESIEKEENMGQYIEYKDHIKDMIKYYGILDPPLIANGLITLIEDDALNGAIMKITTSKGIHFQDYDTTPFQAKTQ
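NADH formation kinetics: reaction with 30 uM PGE2 and 1 mM NAD+ (final), 20 nM enzyme, Tris-HCl pH 8 with Tween 20, after 15 min compound preincubation at room temperature. Fluorescence change, last versus first of five reads.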
GLA spleen mod: alpha-galactosidase A (human) modulation. human spleen homogenate, 4MU-alpha-Gal fluorescence, 40 min. 240,000 compounds, 0.008% hits. Potency, µM (highest dose often 80 µM), for the others: at the top dose activity change, negative = inhibition, actives largely listed as inhibitors. P06280;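 further: potency means the concentration at half of the fitted maximal effect; 0% = enzyme with vehicle and -100% = no enzyme basal signal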
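Human spleen homogenate (1 ug) was the enzyme source, with 4-methylumbelliferyl-alpha-D-galactopyranoside (1 mM final) in pH 5.0 citrate buffer with 0.01% Tween-20. Compounds were titrated; after 40 min at 37C, NaOH/glycine stop, 4-MU fluorescence read; AC50 from Hill fits.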
Numbers without * were called inactive; ? = inconclusive; · = no result shown; ! = repeats disagree; [ ] = another dose, or the depositor's remark. A selection: hits, their analogues and other compounds. The true share with any hit is near 10%. Unless noted, the call rests on the fitted dose curve; in most records, active means well fitted curve in the direction sought with a large enough effect; inconclusive means small, poorly fitted or top-dose-only effect, or another doubt; inactive means no such curve, though single readings can be large; an effect the other way counts as inactive or inconclusive. Unless noted, on the % scale 0 is the no-effect control and ±100 the full control effect.

SMILES | PNC inhibitor | GLA inh pH 4.5 | ALDH1A1 inh | ALOX12 inhib | HPGD block | GLA spleen mod
O=C(O)[C@@H](O)[C@@H](O)[C@@H](O)[C@@H](O)C(=O)O (tested in a mixture with another compound) | · | -2 | 27%[20.9 µM] | 1%[25.6 µM] | 7% | 2%[29.1 µM]
Cc1ccccc1Nc1c(N)c(=O)oc2ccccc12 | ? | -7 | -4% | -6% | 16µM* | -2%
CCC1=NN2C(=N)/C(=C\c3cccn3-c3cccc(Cl)c3)C(=O)N=C2S1 | · | -12 | 1.8µM* | · | · | -2%
COc1cccc(Nc2nnc(SCc3cc([N+](=O)[O-])cc4c3OCOC4)s2)c1 | 9 | -12 | -2% | -9% | -25% | -4%
Cc1[nH]nc2c1/C(=N/O)CC(c1ccccc1)C2 (configuration not stated) | 37 | -3 | -11% | 0% | 14µM* | -4%
NC(=S)Nc1cccc2cccnc12 | 85 | -26 | -2% | 4% | -13% | 2%
CC(NCc1ccc2c(c1)OCO2)C(=O)NC1CCCCC1 (configuration not stated) | · | -28 | 35µM* | · | · | 12%
Cc1ccc2c(c1)nnn2C1CCN(C(=O)c2ccccc2F)CC1 | · | 1 | ? | · | · | 1%
CCCCCC(=O)NC(Cc1ccc(OC)c([N+](=O)[O-])c1)C(=O)O (configuration not stated) | · | 2[21.1 µM] | 13µM* | · | · | -4%
O=C(NC(Cc1ccccc1)C(=O)N1CCN(c2ccccn2)CC1)c1ccco1 (configuration not stated) | ? | 0 | -10% | -6% | -17% | 2%
FC(F)(F)c1ccccc1-c1nc(NC2CC2)c2ccccc2n1 | · | · | -17% | · | · | 2%
CCc1ccc(S(=O)(=O)NC(=S)NC2CCCCC2)cc1 | · | -5 | 25µM* | · | · | -1%
S=c1[nH]nc(C2CCCCC2)n1/N=C/c1ccc(Br)s1 | 11 | -5 | -8% | 0% | 5µM* | 0%
CCS(=O)(=O)CCn1c([N+](=O)[O-])cnc1C | 5 | -5 | 0% | -4% | -12% | 4%
CCCCNC(=O)c1ccc(CS(=O)(=O)Cc2ccccc2F)o1 | · | 8 | ? | · | · | 8%
CNC(=O)C(Sc1nc(C)nc2c1oc1ccccc12)C(C)=O (configuration not stated) | -2 | -2 | 13µM* | -14% | -24% | 0%
CC(C)Oc1cccc(-c2cc(C(=O)NC(=S)N(C)c3ccccc3C(=O)O)c3ccccc3n2)c1 | ? | -1 | ? | 0% | ? | 7%
COc1cc(/C=N/NC(=O)C(=O)N2CCCC2)ccc1O | ? | 3 | 3% | -2% | -20% | -3%
NC(=S)Cc1nc(-c2ccc(Cl)cc2)cs1 | · | 3 | 2µM* | · | · | -4%
O=c1cc(CSc2nnnn2-c2ccccc2)nc2nc[nH]n12 | 39 | 11 | ? | 1% | -22% | 4%
O=C(NCc1ccco1)c1ccccc1-c1ccccc1 | 13 | 11 | -5% | 1% | -4% | 3%
CCOC(=O)c1ccc2c(c1)C(=O)N(C1CCCCC1)C2=O | -9 | -6 | 22µM* | -2% | -8% | -2%
Cc1ccc(-c2cnc(SCC(=O)N3CCCc4ccccc43)n2C)cc1 | -18 | -3 | ? | -9% | -5% | -1%
COCCCNC(=O)c1c[nH]c2ccc(S(=O)(=O)N3CCC4(CC3)OCCO4)cc2c1=O | · | 5 | ? | · | · | 4%
CCC(=O)Nc1ccc(NC(=O)CSc2nc3cc4c(cc3cc2C)CCC4)cc1 | -20 | -3 | 11µM* | 4% | -21% | 11%
SMILES | PNC inhibitor | GLA inh pH 4.5 | ALDH1A1 inh | ALOX12 inhib | HPGD block | GLA spleen mod
O=C(Nc1ccccc1C(F)(F)F)c1cc(-c2ccccc2O)on1 | -100* | 2 | -3% | 3% | -16% | -4%
COc1ccc2[nH]c(-c3ccccc3)c(CCNC(C)=O)c2c1 | · | -7 | ? | 0% | ? | 7%
CC(=O)Nc1ccc(S(=O)(=O)Nc2nc3ccccc3nc2N2CCCC2)cc1 | -6 | -10 | 11µM* | -9% | -21% | -4%
COC(=O)C(C)N(C(=O)c1cccc(Cl)c1)c1c(C)cccc1C (configuration not stated) | -92* | 0 | ? | 4% | -8% | 0%
OCCCN=C1CCCCC1 | · | · | -8%[13.5 µM] | -4%[11.4 µM] | -5% | ·
CC(C)[C@](N)(C(=O)O)c1ccccc1 | · | · | -14%[13.5 µM] | 2%[11.4 µM] | -5% | ·
CC(=O)c1c(C)[nH]c(C(=O)N2CCN(c3ncccn3)CC2)c1C | -10 | 2 | 12% | 10% | -16% | 5%
O=S(=O)(NCc1ccc(F)cc1)c1ccc2c(c1)OCCO2 | 54 | 1 | -14% | 6% | -12% | 7%
COc1ccc(-n2c(=O)c(-c3cn(C)c4ccccc34)nc3cncnc32)cc1 | · | · | ? | -4% | -23% | -7%
Cn1nnc2cc(C(=O)NC(C)(C)C)ccc21 | 14 | -1 | 3% | -5% | -6% | 8%
C=CCN1C(=O)C(O)(CC(=O)c2ccc(-n3cccc3)cc2)c2ccccc21 (configuration not stated) | ? | -4 | 0.5µM* | 4% | -17% | -4%
COC(=O)[C@H](C)NC(=O)C/C=C\[C@@H](C)[C@@H](CO)OC | · | · | 8%[13.5 µM] | · | · | 4%[17.5 µM]
COc1ccc(/C(O)=C2/C(=O)C(=O)N(CCN3CCOCC3)C2c2cccnc2)cc1OC (configuration not stated) | 212 | -17 | 25µM* | -4% | -20% | -2%
CC(NC(=O)C1CCC1)c1ccc(Cl)cc1 (configuration not stated) | 35 | -3 | 0% | 1% | 14µM* | 9%
Cc1occc1C(=O)NCc1ccccc1F | 51 | -4 | 10µM* | -6% | ? | -6%
FC(F)(F)Oc1ccc(NC(=S)NCCCN2CCOCC2)cc1 | · | 1 | 9% | · | · | -4%
CC(C)C[C@@H](CC(=O)N[C@@H](CCC(=O)O)CC(=O)O)NC(=O)[C@@H]1CCCC[C@H]1NC(=O)C[C@H](CCCN)NC(=O)C[C@H](Cc1c[nH]c2ccccc12)NC(=O)[C@@H]1CCCC[C@H]1N | · | -2 | -9% | 1% | -1% | -24%
Cc1ccc(NC(=O)C2C3/C=C\CCCCC32)cc1C (configuration not stated) | 51 | 8 | 13% | 4% | -7% | -5%
CC(=O)c1ccc(NC(=O)c2ccc3nc(-c4ccco4)c(-c4ccco4)nc3c2)cc1 | -14 | -6 | 3.2µM* | -23% | ? | -1%
COc1ccc(NC2=NCC(Cc3ccc(Br)cc3)S2)cc1 (configuration not stated) | -92* | 6 | -4% | ? | -25% | 0%
CCn1c2ccc(C)cc2c2nnc(NN)nc21 | 49 | -2 | 25µM* | 1% | -13% | -11%
